{"source": "PubChem BioAssay AID504621", "about": "(Broad Institute, 2011)", "note": "The whole screen tested about 310,000 compounds, of which about 970 (0.31%) were called active.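 How the source made its calls: active means every replicate shows inhibition above about 80%, whatever the replicate mean (limit read from the data); inconclusive means mean inhibition reaches the set limit but some replicate falls short; inactive means the rest.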 Many of the other results were omitted from the sample, so actives are more common in it than they were."}
{"test": "growth inhibition of PfHsp90-expressing yeast, primary screen, antimalarial PfHsp90 inhibitor project, S. cerevisiae, BacTiter-Glo luminescence, single point, set 2 (AID 504621);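 further: yeast relying on Plasmodium falciparum Hsp90 in place of its own; 0% = DMSO neutral controls and 100% = 20 µM radicicol positive controls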", "settings": "BacTiter-Glo ATP, 48 h, at 9.4 µM, active compounds read high"}
{"smiles": "CC(=O)C1(O)CCC2C3CCC4=C(Cl)C(=O)CCC4(C)C3CCC21C", "note": "(centres undefined)", "inhibition": "7.87% (inactive)"}
{"smiles": "O=C(c1ccccc1)C(O)(CN1CCCCC1)c1ccccc1", "note": "(centres undefined)", "inhibition": "8.04% (inactive)"}
{"smiles": "CC1CC=CCC12C(=O)NC(=S)NC2=O", "note": "(centres undefined)", "inhibition": "3.23% (inactive)"}
{"smiles": "CC1C(=O)OC2CCN3CC=C(COC(=O)C(C)(O)C1(C)O)C23", "note": "(centres undefined)", "inhibition": "11.4% (inactive)"}
{"smiles": "CC12CCC(O)CC1CCC1C2CCC2(C)C(C(=O)CC(O)C(F)(F)F)CCC12", "note": "(centres undefined)", "inhibition": "-14.7% (inactive)"}
{"smiles": "CC(=O)OC1C2(CC3N4C(=O)C5(CO)SSC4(CC31O)C(=O)N5C)OC(C)C(C)(C)C2=O", "note": "(centres undefined)", "inhibition": "11.7% (inactive)"}
{"smiles": "COC1C(O)C(C)OC(OC2CCC3(C=O)C(CCC4C3CCC3(C)C(C5=CC(=O)OC5)CCC43O)C2)C1O", "note": "(centres undefined)", "inhibition": "-24.6% (inactive)"}
{"smiles": "CCOC(=O)C1(c2ccccc2)CCN(CC(O)c2ccc(NC(C)=O)cc2)CC1", "note": "(centres undefined)", "inhibition": "-7.12% (inactive)"}
{"smiles": "CN(C)CC1Oc2ccccc2OC1(O)c1ccccc1", "note": "(centres undefined)", "inhibition": "102% (active)"}
{"smiles": "CCC(C)(O)C(=O)OC1C(=O)OC2CC3C(C)=CC(=O)C(O)C3(C)C3C4(O)OCC23C1C(C)C4O", "note": "(centres undefined)", "inhibition": "-25.9% (inactive)"}
{"smiles": "CC(CC(C#N)(c1ccccc1)c1ccccc1)N1CCCCC1", "note": "(centres undefined)", "inhibition": "13.9% (inactive)"}
{"smiles": "CCCCCCCCCCCCn1ccc(=N)cc1", "inhibition": "93.6% (active)"}
{"smiles": "CC12CCC3C(CCC4CC(=O)CCC43C)C1CC(=NO)C2=O", "note": "(centres undefined)", "inhibition": "-28.6% (inactive)"}
{"smiles": "CCC(=O)OC(Cc1ccccc1)(c1ccccc1)C(C)CN(C)C", "note": "(centres undefined)", "inhibition": "34.8% (inactive)"}
